Reference: PubChem BioAssay AID1159580 (chemical genetic matrix, 2015)
Values joined by “and” are separate entries in the source; they are usually repeats but may differ in a detail not shown here. Equal values may be shown once. Out of some 5,500 compounds screened, about 2,000 (36%) were called active. Roughly 18% stayed inconclusive and do not appear here. Rule as the data show it: active = normalized growth mostly below about 0.91 (no sharp cut-off); inconclusive = no clear call, values can overlap the other calls; inactive = mostly above about 0.92. This is one part of the list.

Assay: chemical genetic growth profiling, strain panel (AID 1159580);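 also: tested at 20 µM; growth read once vehicle control cultures reached saturation at 30 °C; 1 = growth at the plate median or of vehicle wells; lower values mean less growth of the strain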
Settings: S. cerevisiae deletion strains, growth OD

Measured: normalized growth

C[C@]12CCC(=O)C=C1CCC1C2CC[C@@]2(C)C1CC[C@@H]2O (some centres not stated)
inactive: locus YAL013W, strain DEP1, stronger effect = lower value 1.01 | locus YAL021C, strain ccr4, stronger effect = lower value 0.967 | locus YAL026C, strain drs2, stronger effect = lower value 1 | locus YAL030W, strain snc1, stronger effect = lower value 0.997 | locus YBL061C, strain skt5, stronger effect = lower value 0.987 | locus YBR009C, strain hhf1, stronger effect = lower value 0.99 | locus YBR021W, strain FUR4, stronger effect = lower value 0.97 | locus YBR023C, strain chs3, stronger effect = lower value 0.988 | locus YBR171W, strain sec66, stronger effect = lower value 0.969 | locus YBR229C, strain ROT2, stronger effect = lower value 1.02 | locus YBR231C, strain swc5, stronger effect = lower value 0.99 | locus YBR279W, strain paf1, stronger effect = lower value 0.998 | locus YCL011C, strain gbp2, stronger effect = lower value 0.993 | locus YCL016C, strain dcc1, stronger effect = lower value 0.988 | locus YCL029C, strain bik1, stronger effect = lower value 1.02 | locus YCL061C, strain MRC1, stronger effect = lower value 0.993 | locus YCL069W, strain vba3, stronger effect = lower value 0.999 | locus YCR088W, strain abp1, stronger effect = lower value 1 | locus YDL005C, strain med2, stronger effect = lower value 0.989 | locus YDL035C, strain GPR1, stronger effect = lower value 0.988 | locus YDL040C, strain nat1, stronger effect = lower value 0.985 | locus YDL074C, strain BRE1, stronger effect = lower value 0.995 | locus YDL101C, strain DUN1, stronger effect = lower value 1.01 | locus YDL134C, strain PPH21, stronger effect = lower value 1.03 | locus YDL185W, strain tfp1, stronger effect = lower value 1.03 | locus YDL192W, strain arf1, stronger effect = lower value 1.03 | locus YDR001C, strain nth1, stronger effect = lower value 0.996 | locus YDR069C, strain doa4, stronger effect = lower value 0.977 | locus YDR101C, strain arx1, stronger effect = lower value 1.01 | locus YDR137W, strain rgp1, stronger effect = lower value 0.96 | locus YDR150W, strain NUM1, stronger effect = lower value 1.03 | locus YDR159W, strain sac3, stronger effect = lower value 0.963 | locus YDR162C, strain NBP2, stronger effect = lower value 0.996 | locus YDR195W, strain ref2 1.01 | locus YDR297W, strain sur2, stronger effect = lower value 0.993 | locus YDR318W, strain mcm21, stronger effect = lower value 1.02 | locus YDR334W, strain swr1, stronger effect = lower value 1.01 | locus YDR335W, strain msn5, stronger effect = lower value 0.989 | locus YDR388W, stronger effect = lower value 1.03 | locus YDR392W, strain spt3, stronger effect = lower value 0.934 | locus YDR502C, strain sam2, stronger effect = lower value 1.01 | locus YEL003W, strain gim4, stronger effect = lower value 0.983 | locus YEL037C, strain rad23, stronger effect = lower value 0.994 | locus YEL061C, strain CIN8 (second series), stronger effect = lower value 0.988 | locus YEL061C, strain CIN8, stronger effect = lower value 1.02 | locus YER015W, strain faa2, stronger effect = lower value 0.995 | locus YER016W, strain bim1, stronger effect = lower value 0.989 | locus YER110C, stronger effect = lower value 1.04 | locus YER111C, strain swi4, stronger effect = lower value 0.986 | locus YER155C, strain BEM2 (second series), stronger effect = lower value 0.981 | locus YER155C, strain BEM2, stronger effect = lower value 1.01 | locus YER167W, strain BCK2, stronger effect = lower value 1.05 | locus YFR010W, strain ubp6, stronger effect = lower value 1 | locus YGL078C, strain dbp3, stronger effect = lower value 0.985 | locus YGL086W, strain mad1, stronger effect = lower value 1.03 | locus YGL167C, strain pmr1, stronger effect = lower value 0.964 | locus YGL173C, strain kem1, stronger effect = lower value 0.967 | locus YGL227W, strain vid30, stronger effect = lower value 0.992 | locus YGL240W, strain doc1, stronger effect = lower value 0.965 | locus YGL248W, strain PDE1, stronger effect = lower value 1.02 | locus YGL253W, strain hxk2, stronger effect = lower value 0.991 | locus YGR078C, strain PAC10, stronger effect = lower value 1.02 | locus YGR135W, strain pre9, stronger effect = lower value 1.01 | locus YGR229C, strain SMI1, stronger effect = lower value 1.04 | locus YGR252W, strain gcn5, stronger effect = lower value 1.01 | locus YHR013C, strain ard1, stronger effect = lower value 1.02 | locus YHR027C, strain rpn1, stronger effect = lower value 0.997 | locus YHR030C, strain SLT2, stronger effect = lower value 1.03 and 1.13 | locus YHR079C, strain IRE1 (second series), stronger effect = lower value 1.02 | locus YHR079C, strain IRE1, stronger effect = lower value 0.993 | locus YHR094C, strain hxt1, stronger effect = lower value 1.03 | locus YHR129C, strain ARP1, stronger effect = lower value 1.03 | locus YHR142W, strain chs7, stronger effect = lower value 0.991 | locus YHR200W, strain rpn10, stronger effect = lower value 1.03 | locus YIL066C, strain RNR3, stronger effect = lower value 1.01 | locus YIL073C, strain SPO22, stronger effect = lower value 1.09 | locus YIL125W, strain kgd1, stronger effect = lower value 1.03 | locus YIR030C, strain dcg1, stronger effect = lower value 1.03 | locus YJL092W, strain hpr5, stronger effect = lower value 0.997 | locus YJL095W, strain BCK1 (second series), stronger effect = lower value 0.987 | locus YJL095W, strain BCK1, stronger effect = lower value 1.02 and 0.998 | locus YJL115W, strain asf1, stronger effect = lower value 0.994 | locus YJL129C, strain trk1, stronger effect = lower value 0.963 | locus YJL134W, strain LCB3, stronger effect = lower value 1.02 | locus YJL154C, strain vps35, stronger effect = lower value 0.997 | locus YJL164C, strain tpk1, stronger effect = lower value 1.01 | locus YJL166W, strain qcr8, stronger effect = lower value 0.986 | locus YJL168C, strain set2, stronger effect = lower value 1.02 | locus YJL187C, strain SWE1 (second series), stronger effect = lower value 1 | locus YJL187C, strain SWE1, stronger effect = lower value 0.992 | locus YJR043C, strain POL32, stronger effect = lower value 1.02 | locus YJR066W, strain TOR1, stronger effect = lower value 0.999
